# Experimental data published in PubChem BioAssay (NCATS).
# “And” between values parts separate entries of the source, which are not always exact repeats. Identical values can stand only once. Records with an inconclusive call do not appear. Entries that show only a call come without a potency. The source made the active and inactive calls. Unless noted, the call rests on the fitted dose curve.
# Legend:
# [1] = Primary qHTS for inhibitors of SARS-S pseudo-typed particle cell entry (AID 1479145); conditions: outcome: dose series up to 57.1 µM unless noted; further: nearly all actives have a fitted effect of over 45% in size; further: potency means the concentration at half of the fitted maximal effect
# [2] = Primary qHTS for Huh7 cytotoxicity: counterscreen for inhibitors of MERS-S pseudotyped particle cell entry (AID 1479147); conditions: outcome: dose series up to 57.1 µM unless noted; further: potency means the concentration at half of the fitted maximal effect
# [3] = Primary qHTS for inhibitors of MERS-S pseudo-typed particle cell entry (AID 1479149); conditions: outcome: dose series up to 57.1 µM unless noted; further: nearly all actives have a fitted effect of over 60% in size; further: potency means the concentration at half of the fitted maximal effect
# [4] = Cytotoxicity counterscreen for inhibitors of SARS-CoV-2 cell entry (AID 1645845); conditions: outcome: dose series up to 57.1 µM unless noted; further: nearly all actives have a fitted effect of over 50% in size; further: potency means the concentration at half of the fitted maximal effect
# How it was run: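 Counterscreen run in the same HEK293-ACE2 line as the pseudotyped-particle entry assay, without particles. Viability after 48 h at 37 C was read as ATP luminescence, scaled between cell-containing and cell-free wells.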
# [5] = KB-8-5-11 P-gp reporter qHTS against the NCATS DSHEA and TCM libraries (AID 1919977; active means well fitted curve in the direction sought with a large enough effect; an effect the other way counts as inactive or inconclusive)
# How it was run: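 Viability of drug-resistant KB-8-5-11 cells is measured by CellTiter-Glo luminescence following roughly 72 h treatment at 37C. Substances were titrated, with bortezomib as intraplate control.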
# [6] = Primary qHTS for Vero E6 cytotoxicity: counterscreen for inhibitors of SARS-S pseudo-typed particle cell entry (AID 1479150); conditions: outcome: dose series up to 57.1 µM unless noted
# [7] = target: Nuclear receptor subfamily 1 group I member 3 (Homo sapiens) (UniProt Q14994); experiment: Primary qHTS for antagonist of constitutive androstane receptor (CAR) against the NCATS DSHEA and TCM libraries (AID 1794836; active means well fitted curve in the direction sought with a large enough effect; an effect the other way counts as inactive or inconclusive;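 further: HepG2 cells stably expressing hCAR with CYP2B6 luciferase reporter stimulated by CITCO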)
# Chain of Nuclear receptor subfamily 1 group I member 3 (Homo sapiens) (Q14994 whole entry, looked up): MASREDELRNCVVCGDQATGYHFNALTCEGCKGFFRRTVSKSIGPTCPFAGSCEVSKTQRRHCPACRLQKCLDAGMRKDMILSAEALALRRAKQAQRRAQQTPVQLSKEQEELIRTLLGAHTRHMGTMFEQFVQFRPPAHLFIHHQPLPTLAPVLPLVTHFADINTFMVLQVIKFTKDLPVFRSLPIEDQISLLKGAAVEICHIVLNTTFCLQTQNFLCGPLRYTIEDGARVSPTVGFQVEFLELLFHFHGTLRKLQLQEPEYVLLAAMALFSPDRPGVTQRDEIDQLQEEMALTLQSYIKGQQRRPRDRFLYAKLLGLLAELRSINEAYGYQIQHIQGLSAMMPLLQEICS
# How it was run: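 HepG2-CYP2B6-hCAR cells, attached 5 h, given compounds plus CITCO agonist […], incubated 24 h at 37 C. Luciferase luminescence read, multiplexed with CellTiter-Fluor viability (Ex/Em 405/540 nm).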
# [8] = Primary qHTS to identify inhibitors of SARS-CoV-2 cell entry (AID 1645846); conditions: SARS-CoV-2 pseudovirus cell entry assay, luminescence; activity change, negative = inhibition: at 57.1 µM (top of the series) unless noted; further: nearly all actives have a fitted effect of over 45% in size; further: potency means the concentration at half of the fitted maximal effect
# How it was run: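 Using luciferase-reporting pseudoviruses carrying Wuhan-Hu-1 spike, the screen tracks entry into stably ACE2-expressing cells over 48 hr. Activity is expressed relative to spike particles versus particles lacking any fusion protein.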
# [9] = Confirmatory qHTS to identify inhibitors of SARS-CoV-2 cell entry (AID 1645844); further: potency means the concentration at half of the fitted maximal effect; nearly all actives have a fitted effect of over 45% in size
# How it was run: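 HEK293-ACE2, overnight seeding; cpd 1 h, 37C/5% CO2; + SARS-CoV-2-S MLV PP (Wuhan-Hu-1, ΔC19); 48 h; Bright-Glo luminescence. Data normalised to S PP and bald PP wells.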
# [10] = VSVG counterscreen qHTS to identify inhibitors of SARS-CoV-2 cell entry (AID 1645847); further: nearly all actives have a fitted effect of over 65% in size; further: potency means the concentration at half of the fitted maximal effect
# How it was run: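 Entry of VSV-G pseudotyped particles into human ACE2-expressing HEK293 cells was measured by luciferase luminescence 48 h after infection, with compound added 1 h beforehand.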
# [11] = NCATS anti-infectives library activity on the primary C. elegans qHTS viability assay (AID 1745855)
# How it was run: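 Titration-based screen in worms: eggs hatched overnight in M9, L1 larvae fed TOP10 capsules in S medium with compound, incubated 21 °C for 7 days; fluorescent objects gated by size and intensity at days 0, 3 and 7.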
# [12] = target: Glutathione peroxidase 1 (Homo sapiens) (UniProt P07203); experiment: Primary qHTS Assay for Inhibitors of Recombinant Selenoprotein Glutathione Peroxidase 1 (GPX1) (AID 1845191; active means well fitted curve in the direction sought with a large enough effect; an effect the other way counts as inactive or inconclusive; further: nearly all actives have a fitted effect of over 65% in size)
# Chain of Glutathione peroxidase 1 (Homo sapiens) (P07203 whole entry, looked up): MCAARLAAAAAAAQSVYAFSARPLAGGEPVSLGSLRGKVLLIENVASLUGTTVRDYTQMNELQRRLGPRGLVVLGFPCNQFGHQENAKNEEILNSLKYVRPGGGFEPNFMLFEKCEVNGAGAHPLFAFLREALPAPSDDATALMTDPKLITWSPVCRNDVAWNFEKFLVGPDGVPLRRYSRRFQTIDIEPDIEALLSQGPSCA
# How it was run: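 GR-coupled readout: NADPH consumption tracked by fluorescence, ex 340/em 450 nm, at t=0 and after 15 min at RT. Final mix 10 nM GPX1, 1 mM GSH, 0.5 mM CHP, 0.5 mM NADPH, 100 nM GR, 0.01% BSA, following 30 min enzyme–compound preincubation.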
# [13] = target: Phospholipid hydroperoxide glutathione peroxidase GPX4 (Homo sapiens) (UniProt P36969); experiment: Primary qHTS Assay for Inhibitors of Recombinant Selenoprotein Glutathione Peroxidase 4 (GPX4) (AID 1845192; active means well fitted curve in the direction sought with a large enough effect; an effect the other way counts as inactive or inconclusive; further: nearly all actives have a fitted effect of over 65% in size)
# Chain of Phospholipid hydroperoxide glutathione peroxidase GPX4 (Homo sapiens) (P36969 whole entry, looked up): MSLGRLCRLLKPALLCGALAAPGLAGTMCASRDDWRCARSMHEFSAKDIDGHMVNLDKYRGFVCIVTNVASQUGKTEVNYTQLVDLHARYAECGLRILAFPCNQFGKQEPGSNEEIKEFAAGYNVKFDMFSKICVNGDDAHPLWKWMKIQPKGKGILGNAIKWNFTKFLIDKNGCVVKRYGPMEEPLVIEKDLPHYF
# How it was run: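 Steps: GPX4 plus compound, 30 min RT; add GR/GSH/NADPH master mix; start with cumene hydroperoxide; read 340/450 nm fluorescence at 0 and 15 min. Finals were 200 nM GPX4, 1 mM GSH, 0.5 mM CHP, 0.5 mM NADPH, 100 nM GR.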
# [14] = qHTS Assay for Lipid Storage Modulators (AID 1519); conditions: Drosophila S3 cells, BODIPY lipid droplet/cell ratio, laser cytometry, cells loaded with oleic acid
# How it was run: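 Cells seeded at 5,000 per well were treated with compounds over a concentration series and loaded with oleic acid (400 uM, as added). Lipid droplet fluorescence (488 nm excitation, 500-530 nm channel) was read by laser-scanning cytometry and normalized to 20 uM Triacsin C.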
# [15] = target: Ubiquitin carboxyl-terminal hydrolase 1 (Homo sapiens) (UniProt O94782); experiment: Inhibitors of USP1/UAF1: Pilot qHTS (AID 504865; active means well fitted curve in the direction sought with a large enough effect; an effect the other way counts as inactive or inconclusive;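 further: rhodamine fluorescence freed from ubiquitin-rhodamine substrate followed over time; top concentration of the series differs between compounds; nearly all actives have a fitted effect of over 35% in size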)
# Chain of Ubiquitin carboxyl-terminal hydrolase 1 (Homo sapiens) (O94782 whole entry, looked up): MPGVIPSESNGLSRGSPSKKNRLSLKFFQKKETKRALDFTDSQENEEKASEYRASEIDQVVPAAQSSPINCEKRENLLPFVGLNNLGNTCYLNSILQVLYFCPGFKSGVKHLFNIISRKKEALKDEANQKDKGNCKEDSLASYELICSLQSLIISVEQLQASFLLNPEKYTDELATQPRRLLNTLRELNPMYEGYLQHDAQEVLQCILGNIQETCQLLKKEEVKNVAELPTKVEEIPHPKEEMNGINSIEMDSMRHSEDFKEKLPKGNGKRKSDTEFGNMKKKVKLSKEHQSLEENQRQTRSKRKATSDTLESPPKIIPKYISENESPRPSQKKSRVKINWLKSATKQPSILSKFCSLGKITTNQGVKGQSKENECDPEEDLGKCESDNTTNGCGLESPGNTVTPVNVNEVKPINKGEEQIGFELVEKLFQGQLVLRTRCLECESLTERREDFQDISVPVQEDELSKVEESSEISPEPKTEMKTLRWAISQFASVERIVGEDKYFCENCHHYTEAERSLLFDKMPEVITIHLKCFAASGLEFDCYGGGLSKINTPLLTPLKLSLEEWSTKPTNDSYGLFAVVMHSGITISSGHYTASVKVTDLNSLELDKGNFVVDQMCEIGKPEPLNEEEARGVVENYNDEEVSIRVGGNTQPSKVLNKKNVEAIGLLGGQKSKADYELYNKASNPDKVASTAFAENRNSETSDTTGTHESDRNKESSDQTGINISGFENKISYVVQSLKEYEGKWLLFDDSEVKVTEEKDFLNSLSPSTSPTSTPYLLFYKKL
# How it was run: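 Enzyme-free wells gave the negative control, while test wells held 1nM USP1/UAF1 preincubated with compound for 15 min at room temperature. Ub-Rho at 150nM final started the reaction, and fluorescence at 480/540 nm was recorded kinetically.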
# [16] = target: Bile acid receptor (Homo sapiens) (UniProt Q96RI1); experiment: qHTS assay for small molecule agonists of farnesoid X receptor signaling (AID 588527); conditions: HEK293T FXR-UAS-bla, beta-lactamase ratio, 16 h; stronger effect = higher value
# Chain of Bile acid receptor (Homo sapiens) (Q96RI1 whole entry, looked up): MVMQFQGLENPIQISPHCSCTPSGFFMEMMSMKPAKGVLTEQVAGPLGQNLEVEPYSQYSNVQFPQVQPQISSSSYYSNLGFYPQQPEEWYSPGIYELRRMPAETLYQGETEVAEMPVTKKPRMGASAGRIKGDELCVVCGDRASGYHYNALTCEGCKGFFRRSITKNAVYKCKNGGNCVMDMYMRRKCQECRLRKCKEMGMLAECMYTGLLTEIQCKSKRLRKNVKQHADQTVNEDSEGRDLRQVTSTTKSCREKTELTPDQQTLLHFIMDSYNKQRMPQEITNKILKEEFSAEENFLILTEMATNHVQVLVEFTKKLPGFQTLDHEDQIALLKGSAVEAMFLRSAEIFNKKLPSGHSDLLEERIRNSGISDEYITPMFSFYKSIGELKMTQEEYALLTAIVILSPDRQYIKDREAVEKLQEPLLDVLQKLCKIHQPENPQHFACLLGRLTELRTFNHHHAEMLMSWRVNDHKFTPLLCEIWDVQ
# How it was run: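 Quantitative HTS used FXR-UAS-bla HEK293T cells with 16 h compound incubation at 37 C. EC50 values came from concentration-response curves normalized to chenodeoxycholic acid.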
# [17] = target: Peroxisome proliferator-activated receptor delta (Homo sapiens) (UniProt Q03181); experiment: qHTS assay for small molecule agonists of peroxisome proliferator-activated receptor delta signaling (AID 588534)
# Chain of Peroxisome proliferator-activated receptor delta (Homo sapiens) (Q03181 whole entry, looked up): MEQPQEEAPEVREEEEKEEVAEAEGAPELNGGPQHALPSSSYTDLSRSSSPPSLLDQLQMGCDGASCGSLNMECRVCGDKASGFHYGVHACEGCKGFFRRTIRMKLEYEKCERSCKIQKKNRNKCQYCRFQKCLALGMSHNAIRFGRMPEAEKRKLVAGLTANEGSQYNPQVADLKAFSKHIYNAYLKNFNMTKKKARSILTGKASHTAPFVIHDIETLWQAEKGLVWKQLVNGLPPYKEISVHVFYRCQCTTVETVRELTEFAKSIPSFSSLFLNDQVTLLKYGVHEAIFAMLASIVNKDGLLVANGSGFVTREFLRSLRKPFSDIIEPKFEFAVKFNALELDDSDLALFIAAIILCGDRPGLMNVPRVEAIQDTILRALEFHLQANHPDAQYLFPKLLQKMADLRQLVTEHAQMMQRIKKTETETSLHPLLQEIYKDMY
# How it was run: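 EC50 and efficacy values derive from Hill fits of a concentration series in a beta-lactamase reporter cell assay. Exposure is 18 hrs at 37 C, with CCF4 fluorescence as the readout.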
# [18] = target: Peroxisome proliferator-activated receptor gamma (Homo sapiens) (UniProt P37231); experiment: qHTS assay for small molecule agonists of peroxisome proliferator-activated receptor gamma signaling (AID 588536; active means well fitted curve in the direction sought with a large enough effect in the signal ratio, with a control signal flat, not every such curve was filed as active; the % refers to the signal ratio)
# Chain of Peroxisome proliferator-activated receptor gamma (Homo sapiens) (P37231 whole entry, looked up): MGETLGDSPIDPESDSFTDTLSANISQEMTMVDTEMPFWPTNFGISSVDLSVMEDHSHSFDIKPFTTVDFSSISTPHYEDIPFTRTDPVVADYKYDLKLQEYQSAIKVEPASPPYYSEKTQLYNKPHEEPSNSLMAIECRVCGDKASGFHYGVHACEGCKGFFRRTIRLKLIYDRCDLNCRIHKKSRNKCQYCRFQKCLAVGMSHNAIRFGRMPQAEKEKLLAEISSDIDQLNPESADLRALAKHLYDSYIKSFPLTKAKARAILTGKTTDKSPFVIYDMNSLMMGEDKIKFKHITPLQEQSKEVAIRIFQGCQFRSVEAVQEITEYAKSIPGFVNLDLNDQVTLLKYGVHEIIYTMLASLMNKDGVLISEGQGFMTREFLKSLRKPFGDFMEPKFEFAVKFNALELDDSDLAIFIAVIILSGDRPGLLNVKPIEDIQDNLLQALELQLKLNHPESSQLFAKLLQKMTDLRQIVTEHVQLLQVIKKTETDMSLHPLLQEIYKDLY
# How it was run: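 Using GeneBLAzer HEK293 cells, response was quantified by CCF4 fluorescence and normalized between basal DMSO (0%) and rosiglitazone 2 uM (100%); curves yielded half-maximal stimulation concentration and efficacy.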
# [19] = S16 Schwann cell PMP22 intronic element firefly luciferase assay (AID 624032; active means well fitted curve in the direction sought with a large enough effect; an effect the other way counts as inactive or inconclusive; further: potency means the concentration at half of the fitted maximal effect; nearly all actives have a fitted effect of over 30% in size)
# How it was run: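 Rat S16 Schwann cells stably carrying firefly luciferase driven by a PMP22 intronic element, in 10% FBS, treated 24 h at 37 C. ONE-Glo luminescence normalized to PTC124 control and DMSO (0%); curves classed by r2, magnitude and activity.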
# [20] = qHTS assay for small molecule agonists of the antioxidant response element (ARE) signaling pathway (AID 651741; active means well fitted activation curve with a large enough effect in the signal ratio; the % refers to the signal ratio; further: potency means the concentration at half of the fitted maximal effect)
# How it was run: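 HepG2 ARE-bla reporter cells, 2,000/well; 5 h settle at 37 C/5% CO2; compound pin transfer (23 nL, DMSO); 16 h at 37 C; LiveBLAzer B/G FRET substrate, 2 h RT; fluorescence intensity read.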
# [21] = qHTS assay for small molecule agonists of the antioxidant response element (ARE) signaling pathway measured by Nrf2-dependant transcriptional activity (AID 720636; active means well fitted curve in the direction sought with a large enough effect in the repeat runs; an effect the other way counts as inactive or inconclusive;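 further: HepG2 cells with an ARE-driven luciferase reporter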)
# How it was run: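 Reporter gene assay, HepG2 ARE-luc: 16 hr compound, 37 C, 5% CO2; read-out luciferase luminescence.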
structure (smiles),measurement,setting,value
CCCCCC/C=C\CCCCCCCC(=O)O,Potency,[1],inactive
same,Potency,[2],inactive
same,Potency,[3],inactive
same,Potency,[4],inactive
same,Potency,[5],inactive
CCCCCCCCCC(=O)OC1(c2ccc(Cl)cc2)CCN(CCCC(=O)c2ccc(F)cc2)CC1,Potency,[1],inactive
same,Potency,[2],inactive
same,Potency,[6],inactive
same,Potency,[4],inactive
C=C1CC[C@H](O)CC1=C/C=C1\CCC[C@]2(C)[C@@H]([C@H](C)/C=C/[C@H](C)C(C)C)CC[C@@H]12,Potency,[1],inactive
same,Potency,[2],inactive
same,Potency,[6],inactive
same,Potency,[7],inactive
same,Potency,[5],inactive
Nc1nc(-n2cc(C(=O)O)c(=O)c3cc(F)c(N4CC(O)C4)c(Cl)c32)c(F)cc1F,Potency,[1],inactive
same,Potency,[2],inactive
same,Potency,[6],inactive
same,Potency,[4],inactive
CCC[C@H](NC(=O)[C@@H]1[C@H]2CCC[C@H]2CN1C(=O)[C@@H](NC(=O)[C@@H](NC(=O)c1cnccn1)C1CCCCC1)C(C)(C)C)C(=O)C(=O)NC1CC1,Potency,[1],inactive
same,Potency,[2],inactive
same,Potency,[6],inactive
same,Potency,[4],inactive
same,"activity change, negative = inhibition",[8],0.184%
CN1CCN(CCCN2c3ccccc3Sc3ccccc32)CC1,Potency,[1],28.2 µM (active)
same,Potency,[2],31.6 µM (active)
same,Potency,[3],31.6 µM (active)
same,Potency,[8],31.6 µM (active)
C=C1C/C(=C\C=C2/CCC[C@]3(C)[C@@H]([C@H](C)/C=C/C(C)C(C)C)CC[C@@H]23)[C@@H](O)C[C@@H]1O (some centres undefined),Potency,[1],inactive
same,Potency,[2],inactive
same,Potency,[6],inactive
same,Potency,[9],0.541 µM (active)
same,Potency,[10],0.429 µM (active)
CC[C@H]1OC(=O)[C@H](C)[C@@H](O[C@H]2C[C@@](C)(OC)[C@@H](O)[C@H](C)O2)[C@H](C)[C@@H](O[C@@H]2O[C@H](C)C[C@H](N(C)C)[C@H]2O)[C@](C)(O)C[C@@H](C)CN(C)[C@H](C)[C@@H](O)[C@]1(C)O,Potency,[1],inactive
same,Potency,[2],inactive
same,Potency,[6],inactive
same,Potency,[9],24.1 µM (active)
same,Potency,[4],inactive
same,Potency,[8],12.6 µM (active)
same,Potency,[10],inactive
COC(=O)N[C@H](C(=O)N1CC2(CC2)C[C@H]1c1ncc(-c2ccc3c(c2)C(F)(F)c2cc(-c4ccc5nc([C@@H]6[C@H]7CC[C@H](C7)N6C(=O)[C@@H](NC(=O)OC)C(C)C)[nH]c5c4)ccc2-3)[nH]1)C(C)C,Potency,[1],inactive
same,Potency,[2],inactive
same,Potency,[6],inactive
same,Potency,[4],inactive
CC[C@@]1([C@@H]2O[C@@H]([C@H]3O[C@@](O)(CO)[C@H](C)C[C@@H]3C)C[C@@H]2C)CC[C@H]([C@]2(C)CCC3(C[C@H](O)[C@@H](C)[C@@H]([C@@H](C)[C@@H](OC)[C@H](C)C(=O)O)O3)O2)O1 (some centres undefined),Potency,[1],inactive
same,Potency,[3],1.12 µM (active)
same,Potency,[6],inactive
COc1ccc(C=CC(=O)O)cc1,Potency,[1],inactive
same,Potency,[2],inactive
same,Potency,[6],inactive
same,Potency,[4],inactive
same,"activity change, negative = inhibition",[8],-10.2%
C=C1CC[C@H](O)CC1=C/C=C1\CCC[C@]2(C)[C@@H]([C@H](C)CCCC(C)(C)O)CC[C@@H]12,Potency,[1],inactive
same,Potency,[2],inactive
same,Potency,[6],inactive
same,Potency,[4],inactive
C=C[C@@H]1C[C@]1(NC(=O)[C@@H]1C[C@@H](Oc2ncc(OC)c3ccc(Cl)cc23)CN1C(=O)[C@@H](NC(=O)OC(C)(C)C)C(C)(C)C)C(=O)NS(=O)(=O)C1CC1,Potency,[1],inactive
same,Potency,[2],inactive
same,Potency,[6],inactive
same,Potency,[10],10.8 µM (active)
Nc1nc(Cl)nc2c1ncn2C1CC(O)C(CO)O1 (centres undefined),Potency,[1],11.2 µM (active)
same,Potency,[2],inactive
same,Potency,[6],inactive
same,Potency,[9],19.2 µM (active)
same,Potency,[4],inactive
same,Potency,[10],19.2 µM (active)
C/C(O)=C(\C#N)C(=O)Nc1ccc(C(F)(F)F)cc1,Potency,[1],inactive
same,Potency,[3],inactive
same,Potency,[4],8.91 µM (active)
CC[C@H](C)[C@@H]([C@@H](CC(=O)N1CCC[C@H]1[C@H](OC)[C@@H](C)C(=O)NCCc1ccccc1)OC)N(C)C(=O)[C@@H](NC(=O)[C@H](C(C)C)N(C)C)C(C)C,Potency,[2],inactive
CC1(S(=O)(=O)O)CC(=O)c2ccccc2C1=O (centres undefined),Potency,[1],inactive
same,Potency,[6],inactive
CC(C)OC(=O)[C@H](C)N[P@](=O)(CO[C@H](C)Cn1cnc2c(N)ncnc21)Oc1ccccc1,Potency,[1],0.891 µM (active)
same,Potency,[3],inactive
same,Potency,[6],inactive
same,Potency,[4],inactive
same,Potency,[10],0.0096 µM (active)
same,Potency,[11],inactive
same,Potency,[12],inactive
same,Potency,[13],inactive
COc1cc(CNC(=O)CCCC/C=C/C(C)C)ccc1O,"activity change, negative = inhibition",[14]; at 57.5 µM (top of the series),-5.1% (inactive) and 0.692% (inactive)
same,max response,[14]; measured here: cell count channel max response,-0.801% and 21.3%
same,max response,[14]; measured here: lipid channel max response,-2.34% and 21.8%
same,Potency,[15],inactive
same,activation,[16],-2.84% (inactive) and 4.77% (inactive)
same,outcome,[17],inactive
same,outcome,[18],inactive
same,Potency,[19],9.07 µM (active)
same,Potency,[20],42.2 µM (active)
same,outcome,[21],inactive
same,Potency,[2],inactive
same,Potency,[3],inactive
same,Potency,[6],inactive
same,Potency,[4],inactive
same,"activity change, negative = inhibition",[8],-28.1% and -35.9%
